Assay outcomes: PubChem, The Scripps Research Institute Molecular Screening Center
Compounds with a hit are over-represented: about 0.84% of the library has one in this group of screens.
PPARg SRC1 recr = PPARgamma agonists recruiting SRC-1 coactivator, primary screen, biochemical | PPARgamma-SRC-1 coactivator recruitment biochemical assay | AID 631, 2007 | actives 0.41% (n = 200,000) | activation, % at 8 µM; in the data active = activation above about 19%;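 note: 0% = DMSO and 100% = reference agonist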
Target sequence (P37231 whole entry, looked up): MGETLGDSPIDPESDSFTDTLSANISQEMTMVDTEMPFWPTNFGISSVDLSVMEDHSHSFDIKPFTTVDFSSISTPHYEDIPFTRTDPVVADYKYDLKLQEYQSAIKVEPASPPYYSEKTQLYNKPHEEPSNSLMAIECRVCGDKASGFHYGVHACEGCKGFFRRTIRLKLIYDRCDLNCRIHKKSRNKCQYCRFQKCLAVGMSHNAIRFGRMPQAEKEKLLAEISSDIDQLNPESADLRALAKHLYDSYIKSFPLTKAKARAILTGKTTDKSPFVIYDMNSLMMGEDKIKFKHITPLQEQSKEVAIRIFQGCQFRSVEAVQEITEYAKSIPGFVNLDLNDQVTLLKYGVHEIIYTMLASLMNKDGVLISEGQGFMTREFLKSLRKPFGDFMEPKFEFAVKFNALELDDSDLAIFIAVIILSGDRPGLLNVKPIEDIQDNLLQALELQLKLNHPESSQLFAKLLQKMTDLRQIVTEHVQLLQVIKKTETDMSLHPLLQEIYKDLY
TR-FRET SRC-2 ct = TR-FRET signal artefacts, primary screen, artefact control for PPARgamma SRC-2 agonist project, biochemical. TR-FRET ratio at 8 µM. actives 0.4% (n = 200,000). TR-FRET artefact counter-screen; stronger effect = higher value
PPARg SRC-2 ag = agonists of PPARg-SRC-2 recruitment, primary screen, biochemical, HTS. PPARgamma LBD-SRC-2 recruitment. activation, % at 8 µM. Peroxisome proliferator-activated receptor gamma (Homo sapiens), P37231. actives 0.34% (n = 200,000). AID 1032, 2008; in the data active = activation above about 22%;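 note: 0% = vehicle and 100% = reference agonist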
PPARg SRC3 recr = PPARgamma agonists recruiting SRC-3 coactivator, primary screen, biochemical; actives 0.26% (n = 200,000); biochemical PPARgamma/SRC-3 coactivator recruitment assay; activation, % at 8 µM; Peroxisome proliferator-activated receptor gamma (Homo sapiens), P37231; in the data active = activation above about 23%;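 note: 0% = DMSO and 100% = reference agonist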
SRC3 TRFRET art = TR-FRET detection interference compounds, artefact control for PPARgamma SRC-3 recruitment agonists, biochemical, TR-FRET ratio; TR-FRET ratio at 8 µM; actives 0.39% (n = 99,000); TR-FRET artefact counter-screen, PPARgamma/SRC-3 format; stronger effect = higher value
SRC1 TRFRET art = TR-FRET detection interference compounds, primary screen, artefact control for PPARgamma SRC-1 recruitment agonists, biochemical, TR-FRET emission ratio | TR-FRET detection artefact counter-screen; stronger effect = higher value | TR-FRET ratio at 8 µM | actives 0.34% (n = 99,000) | AID 1051, 2008; in the data active = TR-FRET ratio above about 2300
* marks the source's active call; other numbers are inactive results; / = not tested or not shown. Cut-off read from the data, not from the text of the source, unless noted: active = TR-FRET ratio above about 2000; inactive = the rest.

SMILES | PPARg SRC1 recr | TR-FRET SRC-2 ct | PPARg SRC-2 ag | PPARg SRC3 recr | SRC3 TRFRET art | SRC1 TRFRET art
CC(C)CC(=O)N1CCN(S(=O)(=O)c2ccc3ccccc3c2)CC1 | -2 | 1342 | -7 | -16 | / | /
COc1ccc(C(=O)NCCSc2ccccc2)cc1 | 6 | 1445 | 11 | 4 | 1629 | 1905
Oc1ccc(Cl)cc1C1=NNC(c2cc(Br)cc3c2OCOC3)C1 (stereo unspecified) | 17 | 1882 | 11 | 17 | 1946 | 2488*
CN(CC1CCCO1)S(=O)(=O)c1ccc(C(=O)Nc2nc3cc4c(cc3s2)OCO4)cc1 (stereo unspecified) | 9 | 1631 | 23* | 4 | / | /
CC(=O)Oc1ccccc1C1C[C@]2(C)CC(=O)NC2N1C(C)=O (stereo partly specified) | 3 | 1629 | -5 | 2 | 1589 | 1965
COc1ccc2sc3ccccc3c(=O)c2c1 | 3 | 2220* | 6 | 3 | / | /
COc1ccc(NC(=O)COC(=O)c2ccc(F)cc2F)cc1 | 11 | 1971* | 6 | 12 | 1571 | 1852
O=C(Cc1cccs1)NNC(=O)c1ccc(F)cc1 | -2 | 1685 | -1 | 1 | 1521 | 1933
CN(C)c1ccc(-c2nn3c(-c4ccc(Cl)cc4Cl)nnc3s2)cc1 | 3 | 1484 | 5 | -3 | 1563 | 1837
Cc1cc2nc(-c3ccc(SCC(=O)Nc4ccc5c(c4)OCCO5)nc3)[nH]c2cc1C | 1 | 2267* | 3 | 1 | / | /
COc1ccc(-c2ccc(C#N)c(SCC(=O)Nc3sc4c(c3C#N)CCC4)n2)cc1OC | 11 | 1523 | 7 | 2 | / | /
CCOC(=O)C1C(=O)C=C(c2ccc([N+](=O)[O-])cc2)CC1c1ccccc1 (stereo unspecified) | 2 | 1385 | 1 | 3 | / | /
O=C(Cc1cccs1)Nc1ccc(-c2nnc(-c3ccco3)o2)cc1 | 1 | 1464 | 2 | -1 | 1376 | 1636
COCCNc1oc(-c2cccs2)nc1S(=O)(=O)c1ccc(C)cc1 | 4 | 1626 | -4 | 5 | 1609 | 1747
Cc1cc(C(=O)CSc2nn3c(=O)c(C(C)(C)C)nnc3s2)c(C)n1-c1ccc(F)cc1 | 9 | 2070* | 13 | 22 | / | /
O=C(OC1CCCCC1)c1ccc2c(c1)C1C=CCC1C(C(=O)O)N2 (stereo unspecified) | 4 | 2020* | 19 | 5 | 1554 | 1642
CCCn1c(C)cs/c1=N\C(=S)Nc1ccccc1 | 14 | 1455 | 3 | 6 | 2212* | 1865
CCN(CC)S(=O)(=O)c1cccc(C(=O)OCC(=O)NC(C)c2ccccc2)c1 (stereo unspecified) | 7 | 1675 | 2 | 2 | 1489 | 1613
COc1ccc(OC)c(N(CC(=O)Nc2cccc(C(F)(F)F)c2)S(C)(=O)=O)c1 | 1 | 1441 | -5 | 4 | 1692 | 1918
O=C(CSc1nnc(-c2ccccc2NC(=O)c2ccccc2)o1)OC1CCCCC1 | 1 | 1609 | 0 | 5 | / | /
CCOC(=O)c1ccc[n+](CC(=O)Nc2cc(C(F)(F)F)ccc2Cl)c1 | 6 | 1531 | -5 | 4 | 1505 | 1725
N=c1c(C(=O)NCC2CCCO2)cc2c(=O)n3ccccc3nc2n1Cc1cccnc1 (stereo unspecified) | 9 | 1820 | 5 | 3 | 1701 | 1929
Clc1cccc(Cl)c1CNc1ccc(N2CCCC2)cc1 | 8 | 1864 | 11 | 11 | 1797 | 1835
COc1ccc(C(=O)Nc2scc(-c3ccc(Cl)cc3Cl)c2C(N)=O)cc1 | 3 | 1986* | 1 | 3 | / | /
Cc1cc(=O)[nH]c2c1c(C)nn2C1CCCC1 | 7 | 4512* | 73* | 4 | / | /
CCOC(=O)c1sc(=NC(=O)c2ccc(OC(C)C)cc2)n(C)c1C | 43* | 1610 | 3 | 1 | 1545 | 2238
CC(C)Oc1ccc(CNC(=S)N/N=C/c2ccc([N+](=O)[O-])cc2)cc1 | 4 | 1595 | 3 | 8 | / | /
